From PubChem BioAssay AID2288 (National Center for Advancing Translational Sciences (NCATS), 2010)
In all, about 340,000 compounds went through this assay and fewer than 10 were called active. Another 2% or so got no clear call; they are omitted. Calls come from the whole dose curve; as a rule, active = well fitted curve in the direction sought with a large enough effect; inconclusive = small, poorly fitted or top-dose-only effect, or another doubt; inactive = no such curve, though single readings can be large or run the other way. These entries were drawn from the full list.

Assay: qHTS Assay for Modulators of miRNAs and/orActivators of miR-21;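 note: % of control where 0% means no effect; miR-21 action dims this reporter so a rising signal means less miR-21 action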
Details: HeLa miR-21 FLuc reporter, luciferase, 48 h; series mostly up to 38.3 µM; activity change, positive = activation: at the top concentration
Text: MLSCN Grant: 1 R21 NS059478-01 Assay Provider: Qihong Huang, The Wistar Institute NCGC Assay Overview: MicroRNAs (miRNAs) are endogenously encoded small (~20-25 nucleotides), nonprotein-coding RNAs that are involved in post-transcriptional repression of target messenger RNAs (mRNAs) (Le and Hannon, 2004). Estimated to be involved in the regulation of 30% of all protein-coding mRNAs (Filipowicz et al., 2008), miRNAs play a significant role in many biological processes including cellular differentiation and tissue development (Ghildiyal and Zamore, 2009).
NCGC Assay Protocol Summary: Reagents: HeLa cells stably expressing firefly luciferase (FLuc) under the control of a CMV promoter (upstream) and a miR-21 binding sequence directly downstream of the gene. These cells endogenously express miR-21. Control compounds used were compound C3 (provided by collaborator), N6-phenyladenosine (MP Biomedicals, 0215379625), and DMSO. Assay Summary: 6uL of HeLa miR-21-FLuc cells in assay buffer (DMEM, Invitrogen #21063-029; 10% FBS, HyClone #SH30071.03) were dispensed at 2000cells/well (3.3 x 10^5 cells/mL) into Greiner solid-white TC-treated 1536-well plates using a Multidrop Combi (Thermo Fisher Scientific). Plates were incubated for one hour at 37 degree Celsius, 95% humidity, 5% CO2. These assay plates were then treated with 23nL of compound or DMSO using a Kalypsys pin tool, which allows for delivery of a 24-point titration of each compound to the assay plate, with a final compound concentration ranging from approximately 40uM to 5pM. Assay plates were then incubated for 48 hours. After incubation, plates were allowed to come to RT for one hour prior to delivery of 3uL of 3X luciferase detection reagent. After a 15 minute incubation to allow for cell lysis, luciferase activity was measured using a ViewLux CCD imager (PerkinElmer), with an average exposure time of 2-12 seconds. Keywords: NIH Roadmap, MLPCN, MLSMR, qHTS, miR-21, microRNA, firefly luciferase, FLuc.

Activity change, positive = activation, inactive:
Cc1ccc(S(=O)(=O)c2nc(-c3cccs3)oc2N2CCCCC2)cc1 1.01%, Cc1cccc(NC(=O)Cn2cc(S(=O)(=O)Cc3ccccc3Cl)c3ccccc32)c1 7.43%, O=C(NC1CC(=O)N(c2ccc(F)cc2)C1)c1cccs1 (stereo unspecified) -2.97%, COc1ccc(Cl)cc1S(=O)(=O)N1CCC(c2ccncc2)CC1 12.3%, CC(C)CC(NS(=O)(=O)c1ccc2c(c1)oc(=O)n2C)C(=O)NCc1ccccc1Cl (stereo unspecified) -0.815%, CCc1ccccc1NC(=O)CSc1nnc(-c2ccccc2)c(-c2ccccc2)n1 13.9%, CCCc1nn2c(=O)cc(COC(=O)c3ccc(NC(=O)COc4ccc(F)cc4)cc3)nc2s1 -7.11%, CCOc1ccccc1CNC(=O)c1ccc2c(c1)nc1n2CCC(C)C1 (stereo unspecified) -0.912%, COc1ccc2c(c1)C=C(C(=O)NCc1cc(Br)ccc1OC)CO2 4.49%, CC(C)Cn1c(-c2ccc(S(=O)(=O)N3CCOCC3)cc2)csc1=Nc1cc(Cl)ccc1Cl -1.77%, O=C(Cc1ccc(Cl)cc1)NCC(c1cccs1)S(=O)(=O)c1ccc(Cl)cc1 (stereo unspecified) 14.4%, COc1cc(OC)c(NC(=O)c2cnc(N3CCCC3)nc2C)cc1Cl -8.6%, Cc1ccc(C(=O)COC(=O)C(Cc2c[nH]c3ccccc23)NC(=O)c2ccc(Br)cc2)cc1 (stereo unspecified) -3.65%, Cc1cc(N2CCN(c3cccc(C(F)(F)F)c3)CC2)n2nc(-c3ccccc3)nc2n1 1.74%, CCCNC(=O)c1ccc(Cn2c(SCC(N)=O)nc3ccccc3c2=O)cc1 -24.5%, Cn1c(=O)c(C(=O)O)nn(-c2ccccc2)c1=O 3.23%, Cc1ccc(OCC(=O)Nc2ccc(OCc3cc(=O)n4c(C)csc4n3)cc2)cc1C -2.25%, COc1cc(OC)c(NC(=O)c2c3c(nn2C)-c2ccccc2SC3)cc1Cl 1.84%, COC(=O)c1ccccc1NC(=O)Cn1c(=O)n(-c2cccc(C(F)(F)F)c2)c(=O)c2c(C)c(C)sc21 0.641%, Brc1ccc2c(c1)NC(c1cccnc1)=NC(c1ccccc1)=N2 -10.5%, CCOC(=O)c1cc(-c2ccccc2)n(CCC(=O)Nc2ccccc2CC)c1C -4.44%, COc1ccccc1-c1nnc(C2CCN(C(=O)c3ccc(Cl)cc3)CC2)o1 -3.37%, CCCCN(C)c1nnc(NC(=O)Nc2ccc(Br)c(C)c2)s1 -3.2%, CCOC(=O)Cn1c(=O)n(C2CCCCC2)c2nc(-c3cccc(OC)c3)nc(C(N)=O)c21 -0.638%, Cc1cc(C)c(NC(=O)CCc2c(C)nc3c(c(C)nn3C(C)(C)C)c2C)c(C)c1 4.5%, O=C(NC1CC(=O)N(c2ccc(F)cc2)C1)c1ccc(S(=O)(=O)N2CCCC2)cc1 (stereo unspecified) -5.5%, Cc1ccc(-c2nnc(Nc3ccc(OCC(N)=O)cc3)c3ccccc23)cc1S(=O)(=O)NCC1CCCO1 (stereo unspecified) -3.57%, O=C(c1ccc(Br)cc1)N(Cc1cccs1)c1ccc(F)cc1 15.3%, CC1=C(C(=O)OCC2CCCCC2)C(c2c(F)cccc2Cl)CC(=O)N1 (stereo unspecified) -3.1%, Cc1ccc(OCCSc2nc(C)c(Cc3ccccc3)c(=O)[nH]2)cc1 -0.304%, CCOc1ccc(-c2cc(C)n3nc(C(=O)Nc4ccc(C)c(C)c4)cc3n2)cc1 -15.3%, Cc1ccc2oc3c(c(=O)c2c1)C(c1ccc(O)cc1)N(Cc1ccc2c(c1)OCO2)C3=O (stereo unspecified) 0.711%, COc1ccc(-c2cc(C(=O)Nc3sc4c(c3C(N)=O)CCCC4)no2)cc1 -12.6%, COc1cccc(-c2cc(C(=O)Nc3ccc(C)cc3)[nH]n2)c1 -37.4%, CCCCN(CC)CCCNC(=O)c1nn(C)c2c1CSc1ccccc1-2 -4.82%, Cc1ccccc1CNC(=O)c1cccc(NC(=O)c2nsc3ccccc23)c1 -48.8%, COc1cc(NC(=O)c2cc3ccc4cccnc4c3[nH]2)cc(OC)c1OC 1.22%, Cc1nnc(NC(=O)CSc2nc3c([nH]c4ccccc43)c(=O)n2-c2cccc(Cl)c2)s1 -7.48%, Cc1ccc2nc(COc3ccccc3NC(=O)Nc3ccc(F)c(Cl)c3)cc(=O)n2c1 -22.2%, COc1ccc(-c2nc(Cn3c(=O)cc(C)c4c(C)nn(-c5ccccc5)c43)c(C)o2)c(OC)c1 -21%, CCOCCCNC(=O)c1ccc2nc(CCc3ccccc3)oc2c1 -46.9%, CCOc1cc(CNC(=O)c2sc3ncnc(N(C)C4CCCCC4)c3c2C)ccc1OC 20.8%, Cc1ccc(C)c(Cn2c(C(=O)O)c(CNCc3cccs3)c3ccccc32)c1 5.44%, CCCN1CCN(CCCNC(=O)c2cnn(-c3ccc(C)cc3)c2-n2cccc2)CC1 1.18%, CCCCN(CC)C(=O)c1c[nH]c2ccc(S(=O)(=O)Nc3cccc(OC)c3)cc2c1=O 23%, Cc1c(-c2nc(-c3ccc4c(c3)OCO4)no2)nnn1-c1ccc(Br)cc1F -18%, O=C(NCc1cccnc1)C(=O)NCC(c1cccnc1)N1CCN(c2ccccc2)CC1 (stereo unspecified) -6.67%, Cc1ccccc1C(=O)NCc1nc(-c2ccc(Cl)cc2)no1 8.3%, CCOc1ccc(NC(=O)Cn2c(=O)n(CCCC(=O)NCc3ccc4c(c3)OCO4)c(=O)c3ccccc32)cc1 2.53%, CCOc1ccc(Nc2oc(/C=C/c3ccc(F)cc3)nc2C#N)cc1 -7.27%, CCOc1ccc(OCC)c(NC(=O)c2cc(C)nc3c2c(C)nn3-c2cccc(Cl)c2C)c1 -0.924%, COC(=O)c1ccc(NC(=O)CCc2c(C)nc3c(c(C)nn3-c3ccc(C)cc3)c2C)cc1 -1.39%, COc1cc(Cl)c(NC(=O)CC(C)S(=O)(=O)c2cc3c(cc2C)NC(=O)CO3)c(OC)c1 (stereo unspecified) -10.4%, Cc1ccc(CN2CCc3nc(N4CCN(C)CC4)ncc3C2)cc1 -0.868%, CCOC(=O)c1ccc2c(c1)N(Cc1cccc(OC)c1)C(=O)c1ccccc1S2(=O)=O 1.39%, COc1ccc(Cc2nc3ccc(C(=O)NCc4ccccc4C)cc3o2)cc1 2.75%, CCOC(=O)c1c(C)[nH]c(CCC(=O)NCCCN2CCN(c3cccc(Cl)c3)CC2)c1C 26.2%, Cc1ccc(SCC(=O)Nc2ccc3oc(-c4ccccc4F)nc3c2)cc1 -21.4%, CN(C(=O)CSc1nc2ccccc2n1Cc1ccccc1C#N)c1ccccc1 9.67%, CCc1nnc(SCc2nc(-c3cccc(C)c3)oc2C)c2cc3sc(C)cc3n12 0.608%, COc1ccccc1N1CCN(c2ncnc3onc(-c4ccc(F)cc4)c23)CC1 -4.41%
